Laboratory results: the supplement of paper PMC12636033
± gives the standard deviation of the averaged measurements. In all, about 33,000 sequences were measured (“E-score (rank enrichment, -0.5 to 0.5)”: median about -0.0068, highest 2% from about 0.24 on). The entries come from a sample that favours the highest values as a whole.

System: muMax20 (Max(13-93) K31hArg/K57hArg, M65Nle)
Assay: PBM 8-mer E-score (E-score (rank enrichment, -0.5 to 0.5)); higher = stronger preferential binding
Procedure: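 Protein binding microarray (universal PBM chip covering all 10-mers in fixed probe flanks) with chemically synthesized human Max(13-93) bHLH-LZ analogs (not full-length Max) bearing noncanonical residues (hArg, Tha, Aib, Nle at 65) and aromatic Cys staples. Read-out per 8-mer (and its reverse complement): E-score (rank-based enrichment, -0.5 to 0.5) and Z-score of median probe intensity.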

Sequence	PBM 8-mer E-score
CGTGCTCA	0.162 ± 0.051
ACGGTGCG	-0.17 ± 0.023
ACTTCAAC	0.11 ± 0.041
TCCCGACA	-0.0715 ± 0.11
CTAGCGAA	-0.129 ± 0.063
CACGTGAA	0.368 ± 0.099
TCGTGAAA	0.0589 ± 0.081
AAATGTGG	0.139 ± 0.016
GATTAGAA	0.0438 ± 0.032
ATTAGTTA	0.173 ± 0.015
ATCTACTC	-0.0945 ± 0.036
GCCAATTA	-0.00292 ± 0.022
GATAGTAA	0.0883 ± 0.11
TAATGTGA	0.262 ± 0.065
TATGAATA	0.159 ± 0.029
CTAGCGAC	-0.0457 ± 0.095
AGATGCAG	-0.0831 ± 0.013
CACGTGAG	0.344 ± 0.11
TTAATTAA	0.324 ± 0.12
ACTACACG	0.149 ± 0.0089
AATTGATA	0.232 ± 0.016
AAGATACA	0.316 ± 0.024
ATGATATG	0.21 ± 0.12
AGTACTAT	-0.0269 ± 0.035
CCGTAAAG	0.104 ± 0.11

Sequence	PBM 8-mer E-score
AACAGACG	-0.142 ± 0.096
CATGCATC	0.0441 ± 0.017
TGCATGCA	0.0968 ± 0.12
AGCACGTG	0.436 ± 0.07
GTAGTAGA	0.0328 ± 0.058
AGCCGATG	-0.155 ± 0.04
AAAAAACG	0.241 ± 0.023
CGCTCTCC	-0.192 ± 0.091
TCTATCAA	0.184 ± 0.099
AGCTAGAA	-0.0154 ± 0.041
GAAGGTGC	-0.0729 ± 0.043
CTATATAG	0.134 ± 0.082
AAGTTATA	0.156 ± 0.018
AAACGTGT	0.169 ± 0.1
ACATGATA	0.197 ± 0.045
AAGCATGC	0.254 ± 0.074
AAGATTCC	0.00605 ± 0.027
ATTAAACG	0.287 ± 0.003
CGCGCTCA	-0.127 ± 0.012
AACAAGTC	0.141 ± 0.024
AGTTTATA	0.266 ± 0.0043
CTCTGCGA	-0.167 ± 0.1
CACATGTG	0.418 ± 0.015
ATTCTAGC	-0.0188 ± 0.08
CGGGAGTC	-0.0836 ± 0.032

Sequence	PBM 8-mer E-score
AAAAGATG	0.263 ± 0.086
GTCCTGAA	-0.111 ± 0.053
ACGAAGCG	-0.0243 ± 0.071
ATGCATGC	0.198 ± 0.11
GCACCCCA	-0.0239 ± 0.0035
TCGGCCAA	-0.181 ± 0.076
GTATGGGA	-0.111 ± 0.019
TATATAAA	0.304 ± 0.05
AAGATAAG	0.15 ± 0.031
CTACCTGC	-0.0986 ± 0.014
GAAATCAA	0.0452 ± 0.11
GCATGTGA	0.236 ± 0.11
TAGATACA	0.143 ± 0.12
AAGGCCGG	-0.243 ± 0.084
CCTGATTA	0.14 ± 0.042
ATATGATG	0.193 ± 0.013
CCATATTA	0.124 ± 0.062
CATAGGTC	-0.0151 ± 0.052
ACGTGCCG	0.207 ± 0.098
ACTCCATG	-0.0772 ± 0.0052
GGGCCCCC	-0.386 ± 0.075
ACACACGG	0.00898 ± 0.047
CACGCGTG	0.314 ± 0.11
CTCGGTCC	-0.2695 ± 0.0006
TCATAGCA	0.108 ± 0.0018

Sequence	PBM 8-mer E-score
GACAAATA	0.0845 ± 0.063
CATGCTGA	0.2602 ± 0.0021
GCATAGTA	0.277 ± 0.041
AGTATAAC	0.097 ± 0.009
CCCGAGCA	0.00085 ± 0.0024
AGTATATA	0.277 ± 0.12
AGCGTTTG	-0.169 ± 0.14
CATATAAC	0.219 ± 0.048
GGCACGAC	0.0476 ± 0.078
AAAGAAAA	0.263 ± 0.074
AAAAACGT	0.249 ± 0.0044
AATCCGAC	0.0325 ± 0.024
CGCATTAA	-0.00237 ± 0.005
ATGTATCA	0.135 ± 0.08
CAATAATC	0.0932 ± 0.028
GCATCAGA	0.0605 ± 0.012
ACGTTTGA	0.254 ± 0.015
ACGTGTAG	0.19 ± 0.087
AAACGTGG	0.201 ± 0.0053
CTTCTCAA	0.0152 ± 0.1
GGTGGATA	-0.0515 ± 0.1
ACGTGGGG	0.16 ± 0.039
ACTGCCAG	-0.0897 ± 0.06
ACACGTAT	0.218 ± 0.052
AACATATG	0.136 ± 0.027

Sequence	PBM 8-mer E-score
AATACGAG	0.1434 ± 0.0014
GTGAATTA	0.191 ± 0.067
TACTATAA	0.284 ± 0.021
CACAACAA	0.205 ± 0.098
CCCCAGTA	0.0363 ± 0.019
AAAAACTA	0.095 ± 0.061
ATATACAA	0.229 ± 0.069
ATAATAAA	0.217 ± 0.023
AGTTGCAT	0.287 ± 0.067
ATATAATA	0.302 ± 0.0079
ATAAGGTC	0.218 ± 0.028
TAGACTCA	-0.163 ± 0.0053
TTACTAAA	0.123 ± 0.07
GGTCCACA	-0.0698 ± 0.11
GAAACCCC	-0.0104 ± 0.014
GATAAAAA	0.204 ± 0.016
CAAACGGC	-0.242 ± 0.0069
CTGTCACA	0.00831 ± 0.13
CCATGTCG	-0.0015 ± 0.13
GAAAAACA	0.16 ± 0.037
CATCCGGC	-0.291 ± 0.032
ATCAACAG	0.116 ± 0.0076
AATATAAT	0.156 ± 0.065
CTATGCCA	0.0539 ± 0.12
TAACGGTA	0.204 ± 0.011

Sequence	PBM 8-mer E-score
CCGAGCGA	-0.223 ± 0.081
CGTGTATA	0.2 ± 0.044
AGCTCTCG	-0.155 ± 0.045
GTAATACA	0.182 ± 0.082
AAGCGAGG	-0.129 ± 0.12
ACGTGTAC	0.233 ± 0.056
GTACCATA	0.0347 ± 0.038
ACTAATAC	0.158 ± 0.089
ACCACGTA	-0.0417 ± 0.022
AAATCGTA	0.248 ± 0.024
GTATGATA	0.323 ± 0.069
CCATAGAC	-0.0388 ± 0.035
ATCATACA	0.28 ± 0.069
CCAGCTAC	-0.139 ± 0.0043
CCACGTTA	0.246 ± 0.059
AAGCTTAG	0.0465 ± 0.086
CTCTCCCA	0.00928 ± 0.07
ATGTATCG	0.213 ± 0.065
CTATCTAA	0.0704 ± 0.073
CGTGCTAA	-0.0595 ± 0.097
GGAAATAA	0.154 ± 0.013
ACTGTCTA	0.0515 ± 0.052
ATTTCAAC	0.146 ± 0.078
CCCGTCTC	-0.0114 ± 0.0032
ATTATACA	0.174 ± 0.083

Sequence	PBM 8-mer E-score
GATTAATC	-0.0526 ± 0.063
CCTTTACG	0.24 ± 0.01
ATGTTACA	0.239 ± 0.025
TCGATTAA	0.261 ± 0.051
CCGTGATA	-0.0912 ± 0.033
ACCATGTA	0.0719 ± 0.046
AAATGTAA	0.157 ± 0.049
ATCCGGTA	-0.00311 ± 0.041
GACACATA	0.139 ± 0.071
CACCCCAA	0.206 ± 0.015
CGATTACC	-0.0103 ± 0.049
CTATAGTA	0.109 ± 0.0064
AAACAAAT	0.284 ± 0.031
AATATACT	0.215 ± 0.043
CACTCGAG	-0.165 ± 0.12
CACGTTAG	0.0823 ± 0.07
TGAGCGCA	-0.0144 ± 0.0021
ACGCACAT	0.277 ± 0.039
CCTTGTAC	0.176 ± 0.15
CTGGGAGC	-0.247 ± 0.043
AGAAAGAT	0.061 ± 0.093
CGATGGAG	-0.153 ± 0.037
